esBAF inh: SWI/SNF esBAF complex inhibition. mouse ES cells, Bmi1-luciferase knock-in reporter, 24 h; 100% = twice the neutral-well signal. reporter increase, % at 12.5 µM. 350,000 compounds, 2% hits. AID 602393; in the data active means activation above about 40%; inconclusive means no clear call, values can overlap the other calls;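 further: 0% = median of the plate's neutral control wells and 100% = double that signal; a rise in the Bmi1 reporter signal indicates esBAF inhibition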
MITF TRPM1 HTS: activators of MITF-driven TRPM1 promoter activity in SK-MEL-5 cells. SK-MEL-5 TRPM1-promoter luciferase, 24 h; % of positive control, neutral wells = 0. activation, % at 12.5 µM. 300,000 compounds, 0.75% hits;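 active means mean activation of at least 80% with every replicate also reaching 80%; inconclusive means mean reaches 80% but some replicate falls short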;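 further: 0% = neutral control wells and 100% = parthenolide positive control wells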
FGF22 binding: shifts melting point of recombinant human FGF22. Q9HCT0. recombinant FGF22 thermal shift, SYPRO orange fluorescence; percent of sucrose octasulfate shift, DMSO zero. activity (Tm shift, normalised), % at 9.99 µM. 340,000 compounds, 1.5% hits;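 active means mean Tm shift, scaled 0 neutral to 100 positive control, at about 1.3% or above, every replicate too, limit read from the data; inconclusive means no clear call, values can overlap the other calls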
Target sequence (Q9HCT0 whole entry, looked up): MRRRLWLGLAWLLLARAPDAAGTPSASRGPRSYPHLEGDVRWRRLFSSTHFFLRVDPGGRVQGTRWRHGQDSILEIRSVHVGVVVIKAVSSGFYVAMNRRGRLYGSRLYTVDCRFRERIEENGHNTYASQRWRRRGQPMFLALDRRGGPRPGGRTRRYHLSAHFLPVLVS
AF4-AF9 inh: inhibitors of human MLL-AF4/AF9 interaction; AID 651704; 350,000 compounds, 0.47% hits; AlphaScreen, biotin-AF4 peptide binding to FLAG-AF9; inhibition, % at 10 µM;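 active means every replicate reaching a set inhibition limit, whatever the replicate mean, cut at about 25% in these data; inconclusive means mean inhibition reaches that limit but some replicates miss it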;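 further: 0% = plate neutral control median and 100% = total signal loss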
Wnt act: activators of Wnt/beta-catenin signaling; Wnt/beta-catenin reporter cell assay, activator, plate reader; activation, % at 9.35 µM; 300,000 compounds, 1.2% hits; AID 743398; in the data active means activation above about 30%, passing the limit was not always enough; inconclusive means no clear call, values can overlap the other calls;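 further: 0% = neutral control wells and 100% = positive control wells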
SMARCA2 activ: activators of SMARCA2 function; MG213 cells, MMTV-luciferase reporter, dexamethasone, overnight; activation, % at 9.1 µM; 370,000 compounds, 1% hits; AID 652017; in the data active means activation above about 7.8%;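 further: 0% = vehicle wells and 100% = reference activator wells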
SMARCA2 conf: confirmation of SMARCA2 (BRM) function activators. shares compounds with SMARCA2 activ. MG213 cells, MMTV-luciferase with dexamethasone, luminescence, overnight; MG213 cells expressing E1A, Rb sequestered; DMSO wells 0%, reference activator 100%. activation, % at 9.1 µM. 3,500 compounds, 30% hits. AID 652260;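 active means activation above its plate's cutoff, the mean activation of tested wells plus 3 SD, cut at about 7.9% in these data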
GAL4-VP16 Luc: activates GAL4-VP16 luciferase, flagging SMARCA2 activator hits. shares compounds with SMARCA2 activ. HEK293 GAL4-VP16 pG5luc reporter, luciferase luminescence; scaled: DMSO wells 0%, SAHA wells 100%. activation, % at 9.1 µM. 3,500 compounds, 41% hits. AID 686939;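 active means activation above the solvent-only control well mean plus 3 SD, averaged across control plates, cut at about 5.2% in these data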
Numbers without * were called inactive; ? = inconclusive; . = not tested or not shown. In the library only some 4.3% were active in any assay of this set; here they are far more common.

SMILES | esBAF inh | MITF TRPM1 HTS | FGF22 binding | AF4-AF9 inh | Wnt act | SMARCA2 activ | SMARCA2 conf | GAL4-VP16 Luc
CCOc1cc(/C=C2\CN(CC)C/C(=C\c3ccc(O)c(OCC)c3)C2=O)ccc1O | 23 | -92 | -1 | 6 | 9 | 10* | -7 | -3
COCc1cn(CC[C@@H]2CC[C@H](NC(=O)c3ccc(F)cc3)[C@H](CO)O2)nn1 | -2 | . | 0 | -1 | . | . | . | .
CC(=O)c1nn(-c2cccc(Br)c2)cc1C(=O)c1ccco1 | -2 | . | . | . | -4 | 8.4* | -3 | 1
CN(C)c1ncnc2c1ncn2C1OC(CO)C(O)C1O (stereo not drawn) | -16 | -41 | . | . | . | -2 | . | .
N#CC(=C1NC(=O)c2ccccc21)c1nc2ccccc2n1CCO | 22 | . | 0 | 1 | 5 | 20* | -13 | 18*
Cc1ccc(NC(=O)c2ccccc2Cl)c(Cl)c1 | 39 | 86* | . | . | 2 | 13* | 11* | 5.5*
O=C(Nc1ccc(OC(F)F)c(Cl)c1)c1ccccn1 | . | ? | 0 | -3 | -1 | 12* | 11* | 19*
CC(=O)Nc1ccc2c(c1)C(=O)N(C)[C@H]1CC[C@H](CC(=O)Nc3ccc(C)cc3)O[C@@H]1CO2 | 2 | . | 0 | . | . | . | . | .
O=C(Nc1cccnc1Cl)c1ccc(Cl)cc1 | ? | 49 | 0 | -2 | 10 | 3 | . | .
COc1cccc(CC(=O)Nc2ccc(S(=O)(=O)Nc3nccs3)cc2)c1 | 7 | -3 | 0 | 4 | -4 | 8.4* | -2 | 2
COc1ccc(NC(=O)C2C(c3ccc4c(c3)OCO4)=Nc3ccccc3N2C(C)=O)cc1 (stereo not drawn) | . | . | 0 | . | 35* | 9.2* | 8.0* | 6.4*
CSc1nsc(SCC(=O)Nc2ccc(C(C)=O)cc2)n1 | 48* | 37 | . | . | . | 13* | 5 | 10*
CCC(CC)c1nnc(NC(=O)c2ccc3c(c2)OCO3)s1 | 58* | 79 | 0 | 0 | 7 | 10* | 3 | 6.6*
CC(=O)N/C(N)=N/c1nc(=O)c2ccccc2s1 | . | . | 0 | -5 | 29 | 8.2* | 13* | 8.9*
CC(C)C#Cc1cnc2c(c1)C(=O)N([C@H](C)CO)C[C@H](C)[C@@H](CN(C)C(=O)Nc1ccc(F)cc1)O2 | -1 | . | 0 | -13 | . | . | . | .
Clc1ccc2oc(-c3ccccc3)cc(=NCCCN3CCOCC3)c2c1 | . | 103* | 0 | -5 | 57* | 17* | 14* | 5.6*
CCOC(=O)N/C(N)=N/c1nc2ccccc2s1 | 57* | . | . | . | 56* | 9.9* | 8.4* | 14*
COc1ccc(C2N(c3cc(Cl)ccc3OC)C(=O)C3CCCN32)c(OC)c1 (stereo not drawn) | 1 | 6 | 0 | -2 | 1 | 9.5* | 3 | 0
COc1ccc(NC(=O)c2ccc3[nH]c(C)c(C)c3c2)cc1 | 58* | 88* | 1 | 4 | 16 | 18* | 9.5* | 4
Cc1ccc(S(=O)(=O)c2nc(-c3ccc(F)cc3)oc2N2CCOCC2)cc1 | -3 | 5 | 0 | 1 | 0 | 12* | -2 | -1
CCc1nnc2n1N=C(c1ccc(-c3cc(Cl)ccc3Cl)o1)CS2 | 2 | 32 | . | . | . | 8.9* | 1 | 2
CC(=O)c1ccc(NC(=O)/C(Cl)=C/c2ccccc2)cc1 | . | 138* | 0 | 1 | 17 | 9.7* | 13* | 12*
CCC(=O)NC1=C(Nc2ccc(N)cc2)C(=O)c2ccccc2C1=O | -6 | 13 | -1 | 12 | 34* | 9.0* | 8 | 11*
Cc1ccc(O)c(NC(=O)c2noc(C(C)C)c2[N+](=O)[O-])c1 | . | 21 | 0 | 5 | -2 | 9.0* | 6 | 1
Cc1ccc(NC(=O)N2CCc3ccccc3C2)cc1 | 46* | ? | . | . | . | 8.9* | 5 | 8.5*
SMILES | esBAF inh | MITF TRPM1 HTS | FGF22 binding | AF4-AF9 inh | Wnt act | SMARCA2 activ | SMARCA2 conf | GAL4-VP16 Luc
CO[C@H]1CN(C)C(=O)c2ccc(NC(=O)NC(C)C)cc2OC[C@H](C)N(CCC(F)(F)F)C[C@H]1C | 6 | . | 0 | 0 | . | . | . | .
CCCCOCCCNC(=O)C[C@H]1C[C@@]2(C(=O)OC)C(=C[C@H](C(C)C)O[C@@H]2C2CC2)N(Cc2ccc3c(c2)OCO3)C1=O | . | . | . | . | . | -3 | . | .
Cc1ccccc1C(=O)N1CCC(C(=O)N2CCN(c3ncccn3)CC2)CC1 | -7 | 4 | 0 | -1 | -5 | -3 | . | .
CC(C)NC(=O)N(C)C[C@H]1Oc2c(NC(=O)Nc3cccc4ccccc34)cccc2C(=O)N([C@H](C)CO)C[C@@H]1C | 0 | . | 0 | 0 | . | . | . | .
C[C@H](CO)N1C[C@H](C)[C@@H](CN(C)C(=O)Nc2ccc(C(F)(F)F)cc2)Oc2ncc(-c3ccc(C#N)cc3)cc2C1=O | 2 | . | 0 | 0 | . | . | . | .
CC(=O)Nc1ccc2nc(NC(=O)c3cccs3)sc2c1 | -34 | 36 | 0 | -28 | 0 | 9.1* | 8.7* | 9.8*
O=C(Nc1ccc2c(c1)OCO2)c1noc2c1CCCCC2 | . | 3 | . | . | . | 2 | . | .
Cc1nc(Nc2ccccc2)sc1C(=O)Nc1ccccc1 | . | 62 | 0 | . | 15 | 1 | . | .
CN(C)CCNC(=O)c1ccc(COc2ccc(Cl)cc2Cl)cc1 | -6 | . | . | . | . | 8.0* | 10* | 1
Cc1c(/C=N/NC(=O)c2ccc(Br)o2)cnn1C | . | . | 0 | -3 | 14 | 14* | 2 | 1
CCCNC(=O)N(C)C[C@@H]1Oc2cc(C#CC3CC3)ccc2S(=O)(=O)N([C@H](C)CO)C[C@H]1C | -3 | . | 0 | 0 | . | . | . | .

Bioassay records as filed in PubChem.
